Data as given in publication PMC4336329 (PLoS ONE, 2015).
Out of some 310,000 compounds screened, about 14,000 (4.5%) showed an effect of 50% or more. The effect is printed as a negative number. The entries come from a sample that favours strong results as a whole.

target: human ether-à-go-go-related gene (hERG) potassium channel (human, UniProt Q12809); assay: primary screen, population patch clamp on CHO cells stably expressing hERG; higher = less effect of the substance
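Note: peak tail current of the secondary pulse compared with the same well before compound.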

human ether-à-go-go-related gene (hERG) potassium channel, sequence (Q12809 whole entry, looked up): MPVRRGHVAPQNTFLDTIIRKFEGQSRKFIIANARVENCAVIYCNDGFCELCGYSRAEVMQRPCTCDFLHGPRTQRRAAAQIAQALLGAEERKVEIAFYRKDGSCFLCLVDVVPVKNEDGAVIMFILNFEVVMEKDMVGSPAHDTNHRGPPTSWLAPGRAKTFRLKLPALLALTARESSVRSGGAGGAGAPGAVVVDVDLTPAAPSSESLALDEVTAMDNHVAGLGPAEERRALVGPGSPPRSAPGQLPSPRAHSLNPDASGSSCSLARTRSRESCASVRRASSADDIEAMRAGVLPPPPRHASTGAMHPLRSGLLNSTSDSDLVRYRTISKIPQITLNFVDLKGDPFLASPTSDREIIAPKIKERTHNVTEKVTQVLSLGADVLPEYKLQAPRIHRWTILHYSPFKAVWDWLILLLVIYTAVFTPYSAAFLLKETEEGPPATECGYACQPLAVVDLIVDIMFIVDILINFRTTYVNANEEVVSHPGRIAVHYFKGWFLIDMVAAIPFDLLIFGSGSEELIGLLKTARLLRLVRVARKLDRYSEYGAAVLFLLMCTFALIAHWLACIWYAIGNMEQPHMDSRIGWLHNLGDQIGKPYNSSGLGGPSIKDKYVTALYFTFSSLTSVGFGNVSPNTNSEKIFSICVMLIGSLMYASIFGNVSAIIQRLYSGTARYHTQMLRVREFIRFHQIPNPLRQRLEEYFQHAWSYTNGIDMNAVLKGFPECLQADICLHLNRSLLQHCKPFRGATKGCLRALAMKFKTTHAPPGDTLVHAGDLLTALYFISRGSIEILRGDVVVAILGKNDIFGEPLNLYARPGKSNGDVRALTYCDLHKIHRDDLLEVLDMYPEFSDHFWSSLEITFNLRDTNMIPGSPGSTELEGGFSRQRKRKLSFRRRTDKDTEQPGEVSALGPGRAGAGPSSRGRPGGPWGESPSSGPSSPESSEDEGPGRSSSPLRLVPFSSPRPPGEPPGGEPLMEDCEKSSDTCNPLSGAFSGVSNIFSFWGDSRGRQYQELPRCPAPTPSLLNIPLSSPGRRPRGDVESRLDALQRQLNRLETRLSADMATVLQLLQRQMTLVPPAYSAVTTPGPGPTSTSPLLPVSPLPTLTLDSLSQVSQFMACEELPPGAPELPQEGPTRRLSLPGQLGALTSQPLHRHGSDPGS

Compound | hERG current change (%, negative = inhibition) at 10uM [%]
COc1ccc(N(CC(O)CN2CCCCC2)S(=O)(=O)c2ccc(C)cc2)cc1 (centres unmarked) | -78.6
COc1ccc(N2CCN(C(CNC(=O)OCc3ccccc3)c3ccco3)CC2)cc1 (centres unmarked) | -27.4
CNC(=O)c1c(I)c(C(=O)NCC(=O)Nc2c(I)c(C(=O)O)c(I)c(C(=O)NCCO)c2I)c(I)c(N(C)C(C)=O)c1I | 6.45
O=C(Cn1cncn1)NCc1cccc(OC(F)F)c1 | 7.23
N=c1c(C(=O)NCC2CCCO2)cc2c(=O)n3ccccc3nc2n1C1CCCCC1 (centres unmarked) | -77.3
Cc1cc[n+](-c2[nH]c(=O)sc2/C=N/N=C(\[O-])c2ccncc2)cc1 | 5.61
O=C(OCc1cn(-c2ccc(Cl)c(Cl)c2)nn1)c1ccccc1Cl | -5.05
O=C(O)c1cccc(S(=O)(=O)N2CC=C(c3ccccc3)CC2)c1 | -4.64
O=C(C1=C[C@H](C2CC2)C[C@H](OCCCCO)O1)N1CCN(Cc2ccc3c(c2)OCO3)CC1 | -26.3
Cn1c(=O)c2cc(S(=O)(=O)NCCC(=O)NCCC3=CCCCC3)ccc2n(C)c1=O | -15.8
CS(=O)(=O)N1CCC(C(=O)NCc2ccco2)CC1 | 6.1
COc1ccc(C(=O)C[n+]2cccc(C)c2C)cc1[N+](=O)[O-].[Br-] | -13.2
Cc1ccc(C)c(OCCC(=O)OCC(=O)c2c(N)n(C)c(=O)n(C)c2=O)c1 | -55.5
COc1cccc(CN2CCC(n3nccc3NC(=O)CCCc3ccccc3)CC2)c1 | -71.3
Cc1cccn2c(=O)c(/C=C(\C#N)S(=O)(=O)c3ccc(Cl)cc3)c(N3CCC(C(N)=O)CC3)nc12 | -77.8
C=CCc1c(C)nc(SC)nc1Nc1ccc(C)cc1 | -14.3
CN(Cc1ccc(F)cc1)C(=O)c1cccc(S(=O)(=O)N2CCN(c3ccc(F)cc3)CC2)c1 | -34.6
Cc1cc(C)nc(SCc2nc3nc(C)cc(C)n3c2Br)n1 | -22.6
Cc1[nH]c2ccccc2c1CN1CCN(c2ccccn2)CC1 | -52.7
COc1ccc(CC(NC(C)=O)C(=O)NC2CCN(C(=O)Nc3ccccc3Cl)CC2)cc1OC (centres unmarked) | 12.7
O=C1c2cccc3cccc(c23)C(=O)N1CCN1CCN(CC(O)COc2ccccc2)CC1 (centres unmarked) | -60
COc1cccc(-c2nnc(NC(=O)c3ccc4ncsc4c3)o2)c1 | -8.13
O=C(CN1CCN(Cc2ccccc2)CC1)Nc1ccccc1 | -26.9
CCCCC1CC(/C(C)=N/NC(N)=O)OC1=O (centres unmarked) | -6.35
O=C(Nc1cccnc1)C1(c2ccccc2)CCCC1 | 4.11
O=C(CN1CCN(CCC(=O)Nc2ccccc2F)CC1)Nc1ccc(F)cc1 | -72.6
